Compounds with a hit are over-represented: about 2.4% of the library has one in this group of screens.
TDP1 block: TDP1 (human) enzyme inhibition; Q9NUW8; recombinant TDP1, AlphaScreen DNA substrate cleavage; Potency, µM (series often up to 130 µM), for the others: at the highest dose activity change, negative = inhibition, actives largely listed as inhibitors; actives 0.28% (n = 350,000); further: on the % scale 0 is the no-effect control and ±100 the full control effect; nearly all actives have a fitted effect of over 40% in size
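Here, a 5' biotin and 3' phosphotyrosine-FITC DNA oligonucleotide reports Tdp1 activity: intact substrate bridges AlphaScreen beads, while cleavage leaves a 3' phosphate and drops signal. All incubations at room temperature.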
POLK inh: DNA polymerase kappa (human) inhibition; AID 588579; actives 0.53% (n = 400,000); purified Pol kappa, fluorescent DNA synthesis assay, 10 min; Potency, µM (titrated, usually from 107 µM), for the others: top-dose activity, negative = inhibition, usual class: inhibitors; Q9UBT6; further: on the % scale 0 is the no-effect control and ±100 the full control effect
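Enzyme at 10 nM met test compounds for 15 min at room temperature. Substrate addition (50 nM final) began the reaction, which was monitored by fluorescence at 0 and 10 min.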
Pol eta inh: blocks human DNA polymerase eta activity. recombinant Pol eta, fluorescent DNA replication assay. actives 1.2% (n = 390,000). Q9Y253. AID 588591. Potency, µM (doses to about 114 µM), for inactives: top-dose activity change, negative = inhibition, most hits filed as inhibitors; further: on the % scale 0 is the no-effect control and ±100 the full control effect
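Pol eta (10 nM) was preincubated with compounds for 15 min at room temperature, after which fluorescent replication substrate (50 nM final) was added to start the reaction. Fluorescence was read kinetically at 0 and 10 min.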
Pol beta inh: inhibitors of human DNA polymerase beta; P06746; Pol beta primer extension/strand displacement, fluorescence kinetic; Potency, µM (series often up to 114 µM), without a hit: at the top dose activity change, negative = inhibition, hits mostly inhibitors; actives 1.3% (n = 340,000); AID 485314; further: on the % scale 0 is the no-effect control and ±100 the full control effect
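Homogeneous kinetic assay of primer extension and strand displacement by 10 nM Pol beta, preincubated 15 min at room temperature with compound before 50 nM substrate (final) was added. Read at 0 and 10 min; four-parameter Hill fit.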
Pol iota inh: blocks human DNA polymerase iota activity. Potency, µM (doses to about 115 µM), without a hit: top-dose activity, negative = inhibition, hits mostly inhibitors. actives 1% (n = 390,000). Pol iota fluorescent replication assay, 10 min. AID 588590
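Fluorescent replication assay read twice, at 0 min and 10 min after adding 50 nM (final) substrate. Enzyme (10 nM) and compounds were first incubated 15 min at room temperature; enzyme-free buffer wells were negative controls.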
FEN1 inh: inhibitors of human flap endonuclease 1 | Potency, µM (titrated, usually from 114 µM), inactives show at the top dose activity change, negative = inhibition, most hits filed as inhibitors | actives 0.35% (n = 390,000) | P39748 | Recombinant FEN1 flap cleavage, fluorescence, 15 min; further: on the % scale 0 is the no-effect control and ±100 the full control effect; nearly all actives have a fitted effect of over 65% in size
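FEN1 at 10 nM, compound pretreatment for 15 min (room temperature), 50 nM final substrate to initiate; endpoint reads at 0 and 15 min; DMSO-only plates used as vehicle background.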
The depositor's hits bear a star; ? = inconclusive; . = not tested or not shown; ! = not confirmed by another sample; [ ] = another dose, or the depositor's remark. The call rests on the fitted dose curve; in most records, active means well fitted curve in the direction sought with a large enough effect; inconclusive means small, poorly fitted or top-dose-only effect, or another doubt; inactive means no such curve, though single readings can be large; an effect the other way counts as inactive or inconclusive. Potency means the concentration at half of the fitted maximal effect.

SMILES | TDP1 block | POLK inh | Pol eta inh | Pol beta inh | Pol iota inh | FEN1 inh
COc1ccc(S(=O)(=O)NCCC(=O)NC2CCCCC2C)cc1[N+](=O)[O-] (stereo not given) | 18µM* | -21% | -18% | . | 50µM* | -13%
CCN1/C(=C2\SC(=S)N(Cc3ccccc3)C2=O)Sc2ccccc21 | 0% | -2% | -16% | 11% | ? | -4%
O=C(OC[C@H]1O[C@@H](OC(=O)c2cc(O)c(O)c(OC(=O)c3cc(O)c(O)c(O)c3)c2)[C@H](OC(=O)c2cc(O)c(O)c(OC(=O)c3cc(O)c(O)c(O)c3)c2)[C@@H](OC(=O)c2cc(O)c(O)c(OC(=O)c3cc(O)c(O)c(O)c3)c2)[C@@H]1OC(=O)c1cc(O)c(O)c(OC(=O)c2cc(O)c(O)c(O)c2)c1)c1cc(O)c(O)c(OC(=O)c2cc(O)c(O)c(O)c2)c1 | . | -99% | . | . | -104% | -83%
O=c1oc2ccccc2c2c1C1O[C@](c3ccsc3)(Cc3ccccc31)O2 | . | . | . | 11µM* | . | .
Cc1cccc(C(=O)Nc2ccc(N3CCC(CCN4CCOCC4)CC3)c(C(=O)O)c2)c1 | 25µM* | -5%[60.1 µM] | -24% | 15% | -9% | -12%
O=C(COC(=O)/C=C/c1ccc(F)cc1)NCc1ccc2c(c1)OCO2 | -1% | -4% | -10% | . | 28% | 2%
COc1ccc(OC)c(NC(=O)CSc2nc3[nH]c(=O)[nH]c(=O)c3s2)c1 | . | -20% | 50µM* | . | ? | ?
COc1ccc(CN2CCc3c(c(=O)n4ncc(C(=O)N5CCN(c6ccccc6OC)CC5)c4n3C)C2)cc1 | 4% | -12%[60.1 µM] | 13% | 1% | -1% | 15%
Cc1ccc(SCc2cc(=O)n3ccsc3n2)c(C)c1 | -1% | . | . | 28µM* | . | .
Cc1cc(C(=O)COC(=O)CC(NC(N)=O)c2ccc(Cl)cc2)c(C)n1C (stereo not given) | 6% | -15% | -5% | . | ? | -2%
Cc1ccnc(NC(=O)CCC(=O)c2cccs2)c1 | . | ? | ? | . | 20µM* | 0%
COc1ccc2c(c1)c(=O)oc1cc(OCC(=O)N3CCC(C)CC3)ccc12 | . | ? | 79µM* | 22µM* | 18µM* | ?
O=S1(=O)N=C(OCc2ccccc2)c2ccccc21 | 1% | . | . | . | . | .
CCCC(=O)Oc1ccc2[nH]c(C(=O)c3cc4ccccc4[nH]3)cc2c1 | . | 3% | . | . | 49% | 12%
O=C(NCc1ccccc1)C1=C[C@@H](c2ccc3c(c2)OCO3)C[C@@H](OCCCCO)O1 | . | -9% | 0% | . | -13% | -20%
CC[C@]1(c2ccccc2)NC(=O)NC1=O | 6% | -3%[12 µM] | . | . | . | .
O=C(Nc1ccc(Br)cn1)c1cnn2c1NC(=C1CC1)C=C2C(F)F | . | 1% | . | . | 27% | 19%
NC(=O)c1ccc(N=Nc2c(O)c3ccccc3[nH]c2=O)cc1 | 3% | . | . | 33% | . | .
O=c1cc(-c2ccc(Cl)c(Cl)c2)[nH][nH]1 | 10% | -7% | -11% | 6% | -10% | -5%
CCCCCOC(=O)c1ccccc1C(=O)O | -1% | 3% | -15% | 23% | 7% | -5%
COC(=O)c1c(NC(=O)C2CC=CCC2C(=O)O)sc(C(N)=O)c1C (stereo not given) | -1% | -17% | ? | 3% | 14µM* | 0%
COc1cccc2cc(-c3cc(=O)oc4ccc(OCC(C)=O)cc34)oc12 | 1% | -7% | -7% | 14% | -12% | -4%
CCCCCCN(CCCCCC)c1ccc(/C=C/c2ccnc3ccccc23)cc1 | . | -10% | . | . | 36% | 4%
COc1ccc(CN(C(=O)/C=C/c2ccco2)C2CCS(=O)(=O)C2)cc1OC (stereo not given) | -2% | ? | 5% | 6% | 79µM* | -10%
O=C(Nc1ccc(S(=O)(=O)Nc2nccs2)cc1)c1ccc(N2C(=O)c3ccccc3C2=O)cc1 | 0% | ? | ? | 22µM* | 71µM* | -6%
CC1Cc2ccccc2N1C(=O)COC(=O)c1ccc(N(C)C)cc1 (stereo not given) | 2%[56.1 µM] | 50µM* | 7.9µM* | . | 13µM* | -9%
Oc1ccc(Br)cc1C1C=C(c2ccc3c(c2)OCO3)NC(c2ccc(F)c(Br)c2)N1 (stereo not given) | 1% | 4% | . | . | 13µM* | -7%
CCOC(=O)c1c(NC(=O)COC(=O)c2ccc(NC(=O)CC#N)cc2)sc(C(=O)NC)c1C | . | ? | 10µM* | . | ? | ?

Screening data as filed in PubChem BioAssay.
